Experimental data reported in paper PMC7862700, “An all-to-all approach to the identification of sequence-specific readers for epigenetic DNA modifications on cytosine”.

Legend:
Assay in all cases: DAPPL (digital affinity profiling via proximity ligation, sequencing); 10 mM Tris-HCl pH 7.5, 50 mM NaCl, 1 mM DTT, 4% glycerol, room temperature, 30 min; GST-TFs on glutathione beads, 16-mer random dsDNA library, 0.1% formaldehyde crosslink after washing; high values mean tight binding
Details in all cases: protein: recombinant; tags: N-terminal GST; dsDNA, one strand shown
FLI1 = molecular target: T1, FLI1 (Homo sapiens, UniProt Q01543 1-452)
T1 sequence: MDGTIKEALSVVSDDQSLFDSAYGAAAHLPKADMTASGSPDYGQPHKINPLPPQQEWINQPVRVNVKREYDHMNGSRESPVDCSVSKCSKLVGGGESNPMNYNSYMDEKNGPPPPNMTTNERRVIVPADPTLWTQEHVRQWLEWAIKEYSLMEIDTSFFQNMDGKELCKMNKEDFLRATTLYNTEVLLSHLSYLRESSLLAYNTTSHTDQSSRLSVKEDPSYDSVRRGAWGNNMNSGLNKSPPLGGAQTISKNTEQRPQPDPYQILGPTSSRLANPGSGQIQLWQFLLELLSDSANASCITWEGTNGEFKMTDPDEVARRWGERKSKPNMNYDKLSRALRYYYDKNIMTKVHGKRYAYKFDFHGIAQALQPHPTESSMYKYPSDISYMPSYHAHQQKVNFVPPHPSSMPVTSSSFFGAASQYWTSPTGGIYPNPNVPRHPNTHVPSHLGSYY
How it was run: (§1)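 Yeast served to express human transcription factors as GST fusions, which were then captured on glutathione beads and labelled with DNA barcodes. Pooled with a tag-only sample, they were incubated with 200 nmole of a 16-mer random double-stranded DNA library for 30 min at room temperature in Tris/NaCl/DTT/glycerol buffer, washed, crosslinked with 0.1% formaldehyde, ligated by proximity, amplified by PCR and sequenced. Dividing each hexamer's read frequency for a factor by its frequency for the tag-only sample gives the binding signal.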

ERG = molecular target: T2, ERG (Homo sapiens, UniProt P11308 1-479)
T2 sequence: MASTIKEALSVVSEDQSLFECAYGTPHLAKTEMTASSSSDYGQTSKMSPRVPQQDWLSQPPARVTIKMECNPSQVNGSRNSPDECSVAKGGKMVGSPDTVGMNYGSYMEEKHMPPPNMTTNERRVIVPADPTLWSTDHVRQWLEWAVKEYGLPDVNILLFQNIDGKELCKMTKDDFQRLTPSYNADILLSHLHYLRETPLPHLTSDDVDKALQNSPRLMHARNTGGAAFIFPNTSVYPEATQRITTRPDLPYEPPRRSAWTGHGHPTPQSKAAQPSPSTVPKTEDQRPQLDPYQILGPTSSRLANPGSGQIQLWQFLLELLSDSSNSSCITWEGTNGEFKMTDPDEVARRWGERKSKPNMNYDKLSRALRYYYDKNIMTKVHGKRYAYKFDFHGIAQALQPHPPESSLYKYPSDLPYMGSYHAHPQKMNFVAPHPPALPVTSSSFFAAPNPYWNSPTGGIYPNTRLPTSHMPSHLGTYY
How it was run: as §1

ELF1 = ELF1 (Homo sapiens, UniProt P32519 1-619)
ELF1, sequence (P32519 whole entry): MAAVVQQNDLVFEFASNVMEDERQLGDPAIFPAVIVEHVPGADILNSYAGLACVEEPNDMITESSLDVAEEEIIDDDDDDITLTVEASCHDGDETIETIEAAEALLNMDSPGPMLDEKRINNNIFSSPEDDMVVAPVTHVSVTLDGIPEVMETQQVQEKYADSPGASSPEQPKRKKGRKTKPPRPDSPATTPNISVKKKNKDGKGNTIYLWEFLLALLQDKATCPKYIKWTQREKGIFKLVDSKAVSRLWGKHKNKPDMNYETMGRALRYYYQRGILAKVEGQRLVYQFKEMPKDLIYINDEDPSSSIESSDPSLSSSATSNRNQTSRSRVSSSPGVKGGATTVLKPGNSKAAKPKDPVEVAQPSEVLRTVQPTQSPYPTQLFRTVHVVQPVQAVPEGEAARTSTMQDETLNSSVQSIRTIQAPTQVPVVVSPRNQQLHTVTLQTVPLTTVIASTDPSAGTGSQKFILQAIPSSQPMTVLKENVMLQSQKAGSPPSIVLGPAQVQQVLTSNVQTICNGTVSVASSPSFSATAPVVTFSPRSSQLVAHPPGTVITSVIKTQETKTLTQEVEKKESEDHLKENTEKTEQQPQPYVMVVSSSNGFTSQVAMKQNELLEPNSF
How it was run: as §1

SPIB = SPIB (Homo sapiens, UniProt Q01892 1-262)
SPIB, sequence (Q01892 whole entry): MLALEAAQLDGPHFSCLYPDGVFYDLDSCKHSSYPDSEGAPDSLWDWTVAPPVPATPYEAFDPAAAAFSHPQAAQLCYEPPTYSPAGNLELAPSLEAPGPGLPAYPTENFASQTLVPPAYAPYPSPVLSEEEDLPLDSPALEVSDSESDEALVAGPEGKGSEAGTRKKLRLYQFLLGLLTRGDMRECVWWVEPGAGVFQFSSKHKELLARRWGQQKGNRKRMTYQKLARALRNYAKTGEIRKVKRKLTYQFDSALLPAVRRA
How it was run: as §1

ELK3 = molecular target: T3, ELK3 (Homo sapiens, UniProt P41970 1-407)
T3 sequence: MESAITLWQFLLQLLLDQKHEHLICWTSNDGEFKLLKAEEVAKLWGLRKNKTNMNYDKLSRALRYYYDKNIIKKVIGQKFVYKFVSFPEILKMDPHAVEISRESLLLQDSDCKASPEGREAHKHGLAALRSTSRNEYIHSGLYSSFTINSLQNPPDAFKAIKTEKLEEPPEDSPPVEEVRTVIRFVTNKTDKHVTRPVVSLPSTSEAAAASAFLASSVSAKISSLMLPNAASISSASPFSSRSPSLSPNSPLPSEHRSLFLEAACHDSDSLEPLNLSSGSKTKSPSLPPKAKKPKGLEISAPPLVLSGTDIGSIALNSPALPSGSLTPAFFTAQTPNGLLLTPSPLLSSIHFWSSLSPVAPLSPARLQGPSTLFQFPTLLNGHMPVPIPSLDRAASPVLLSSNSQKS
How it was run: as §1

ETV1 = ETV1 (Homo sapiens, UniProt P50549 1-477)
ETV1, sequence (P50549 whole entry): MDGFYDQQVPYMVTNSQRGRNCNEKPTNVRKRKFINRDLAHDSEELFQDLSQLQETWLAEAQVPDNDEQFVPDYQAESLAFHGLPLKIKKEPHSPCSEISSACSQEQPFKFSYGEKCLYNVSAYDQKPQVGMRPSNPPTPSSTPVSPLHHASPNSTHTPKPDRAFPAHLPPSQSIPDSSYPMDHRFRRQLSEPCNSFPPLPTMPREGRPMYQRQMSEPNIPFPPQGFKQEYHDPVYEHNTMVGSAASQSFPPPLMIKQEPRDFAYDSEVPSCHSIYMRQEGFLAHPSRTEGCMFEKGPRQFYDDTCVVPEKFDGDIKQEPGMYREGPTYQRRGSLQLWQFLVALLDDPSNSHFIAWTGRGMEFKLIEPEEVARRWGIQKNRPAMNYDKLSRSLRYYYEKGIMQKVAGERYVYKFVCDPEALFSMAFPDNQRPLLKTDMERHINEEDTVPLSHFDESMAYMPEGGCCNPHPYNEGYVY
How it was run: as §1

ERF = molecular target: T4, ERF (Homo sapiens, UniProt P50548 1-548)
T4 sequence: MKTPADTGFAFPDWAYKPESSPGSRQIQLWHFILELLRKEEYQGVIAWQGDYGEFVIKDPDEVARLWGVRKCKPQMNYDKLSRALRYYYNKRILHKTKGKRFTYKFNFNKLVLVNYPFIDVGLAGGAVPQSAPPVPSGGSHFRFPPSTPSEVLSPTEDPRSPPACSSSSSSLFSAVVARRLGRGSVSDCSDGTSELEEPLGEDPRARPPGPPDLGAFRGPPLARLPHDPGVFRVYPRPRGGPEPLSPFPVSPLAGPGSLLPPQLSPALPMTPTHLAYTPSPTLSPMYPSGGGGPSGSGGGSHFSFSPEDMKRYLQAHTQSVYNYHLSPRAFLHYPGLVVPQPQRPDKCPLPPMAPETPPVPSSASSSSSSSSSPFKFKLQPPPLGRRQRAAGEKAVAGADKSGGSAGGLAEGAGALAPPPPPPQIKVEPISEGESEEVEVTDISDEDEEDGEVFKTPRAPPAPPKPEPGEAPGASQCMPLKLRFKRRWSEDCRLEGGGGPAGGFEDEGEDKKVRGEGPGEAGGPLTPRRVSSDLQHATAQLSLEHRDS
How it was run: as §1

ETV3L = molecular target: T5, ETV3L (Homo sapiens, UniProt Q6ZN32 1-361)
T5 sequence: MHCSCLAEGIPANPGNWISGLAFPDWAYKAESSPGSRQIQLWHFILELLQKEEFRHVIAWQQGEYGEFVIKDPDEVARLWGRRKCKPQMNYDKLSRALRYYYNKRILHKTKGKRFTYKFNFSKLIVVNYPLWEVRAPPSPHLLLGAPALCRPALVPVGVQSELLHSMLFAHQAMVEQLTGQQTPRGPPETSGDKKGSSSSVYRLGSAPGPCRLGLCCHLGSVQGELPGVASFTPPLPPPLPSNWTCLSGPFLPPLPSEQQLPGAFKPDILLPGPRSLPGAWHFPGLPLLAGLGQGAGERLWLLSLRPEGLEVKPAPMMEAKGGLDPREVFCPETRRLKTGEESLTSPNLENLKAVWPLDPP
How it was run: as §1

ETV3 = molecular target: T6, ETV3 (Homo sapiens, UniProt P41162-2 1-143)
T6 sequence: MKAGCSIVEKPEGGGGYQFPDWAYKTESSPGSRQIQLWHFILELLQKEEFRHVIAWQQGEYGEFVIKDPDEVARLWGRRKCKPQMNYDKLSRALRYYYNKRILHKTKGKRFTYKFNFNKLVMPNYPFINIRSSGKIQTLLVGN
How it was run: as §1

Sequence: CTCGGG
- binding signal (FLI1): 1.06 fold enrichment (6-mer frequency, TF over GST control)
- binding signal (ERG): 1.03 fold enrichment (6-mer frequency, TF over GST control)
- binding signal (ELF1): 1.09 fold enrichment (6-mer frequency, TF over GST control)
- binding signal (SPIB): 1.03 fold enrichment (6-mer frequency, TF over GST control)
- binding signal (ELK3): 1.05 fold enrichment (6-mer frequency, TF over GST control)
- binding signal (ETV1): 1.03 fold enrichment (6-mer frequency, TF over GST control)
- binding signal (ERF): 1.02 fold enrichment (6-mer frequency, TF over GST control)
- binding signal (ETV3L): 1.09 fold enrichment (6-mer frequency, TF over GST control)
- binding signal (ETV3): 1 fold enrichment (6-mer frequency, TF over GST control)
